Measurements from article PMC7862700, “An all-to-all approach to the identification of sequence-specific readers for epigenetic DNA modifications on cytosine”.

Experiments:
Assay in all cases: DAPPL (digital affinity profiling via proximity ligation, sequencing); 10 mM Tris-HCl pH 7.5, 50 mM NaCl, 1 mM DTT, 4% glycerol, room temperature, 30 min; GST-TFs on glutathione beads, 16-mer random dsDNA library, 0.1% formaldehyde crosslink after washing; high values mean tight binding
FLI1 = molecular target: T1, FLI1 (Homo sapiens, UniProt Q01543 1-452); conditions: protein: recombinant; tags: N-terminal GST; dsDNA, one strand shown
T1 sequence: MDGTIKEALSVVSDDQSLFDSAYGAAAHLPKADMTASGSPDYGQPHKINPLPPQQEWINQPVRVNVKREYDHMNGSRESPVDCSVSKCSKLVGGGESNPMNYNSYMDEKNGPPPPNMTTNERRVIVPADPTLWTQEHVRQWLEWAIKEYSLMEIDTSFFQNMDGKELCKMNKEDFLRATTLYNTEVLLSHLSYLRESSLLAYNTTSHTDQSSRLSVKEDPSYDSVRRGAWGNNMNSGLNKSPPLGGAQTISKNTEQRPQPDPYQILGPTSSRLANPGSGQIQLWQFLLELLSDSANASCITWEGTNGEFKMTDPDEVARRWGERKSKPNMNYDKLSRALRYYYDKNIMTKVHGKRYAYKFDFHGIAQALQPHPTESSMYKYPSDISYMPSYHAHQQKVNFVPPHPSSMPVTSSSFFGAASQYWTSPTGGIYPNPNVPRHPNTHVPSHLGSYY
Method in brief: (§1)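 Pools of DNA-barcoded human transcription factors, expressed in yeast as GST fusions on glutathione beads and combined with a tag-only sample, were incubated with 200 nmole of a 16-mer random double-stranded DNA library. Incubation took 30 min at room temperature in Tris/NaCl/DTT/glycerol buffer and was followed by washing, 0.1% formaldehyde crosslinking, proximity ligation (BsaI/T4 ligase, 1 h, 37 °C), PCR amplification and sequencing on an Illumina NextSeq500. Binding signal is the ratio of a hexamer's read frequency for a factor to its frequency for the tag-only sample.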

ELK1 = molecular target: T2, ELK1 (Homo sapiens, UniProt P19419 1-428); conditions: protein: recombinant; tags: N-terminal GST; dsDNA, one strand shown
T2 sequence: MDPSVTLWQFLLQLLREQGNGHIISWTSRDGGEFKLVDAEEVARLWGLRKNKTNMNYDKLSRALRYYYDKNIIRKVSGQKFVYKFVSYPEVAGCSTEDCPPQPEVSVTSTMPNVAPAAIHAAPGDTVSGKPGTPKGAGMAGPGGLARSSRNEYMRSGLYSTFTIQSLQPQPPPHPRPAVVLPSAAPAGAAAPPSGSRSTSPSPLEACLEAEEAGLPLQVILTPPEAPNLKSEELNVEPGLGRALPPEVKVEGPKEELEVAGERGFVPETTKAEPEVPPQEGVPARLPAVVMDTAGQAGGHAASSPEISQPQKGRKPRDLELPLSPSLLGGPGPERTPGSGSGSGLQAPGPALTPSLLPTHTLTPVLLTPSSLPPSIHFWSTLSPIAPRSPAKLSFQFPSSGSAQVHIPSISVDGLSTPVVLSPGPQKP
Method in brief: as §1

GABPA = molecular target: T3, GABPA (Homo sapiens, UniProt Q06546 1-454); conditions: protein: recombinant; tags: N-terminal GST; dsDNA, one strand shown
T3 sequence: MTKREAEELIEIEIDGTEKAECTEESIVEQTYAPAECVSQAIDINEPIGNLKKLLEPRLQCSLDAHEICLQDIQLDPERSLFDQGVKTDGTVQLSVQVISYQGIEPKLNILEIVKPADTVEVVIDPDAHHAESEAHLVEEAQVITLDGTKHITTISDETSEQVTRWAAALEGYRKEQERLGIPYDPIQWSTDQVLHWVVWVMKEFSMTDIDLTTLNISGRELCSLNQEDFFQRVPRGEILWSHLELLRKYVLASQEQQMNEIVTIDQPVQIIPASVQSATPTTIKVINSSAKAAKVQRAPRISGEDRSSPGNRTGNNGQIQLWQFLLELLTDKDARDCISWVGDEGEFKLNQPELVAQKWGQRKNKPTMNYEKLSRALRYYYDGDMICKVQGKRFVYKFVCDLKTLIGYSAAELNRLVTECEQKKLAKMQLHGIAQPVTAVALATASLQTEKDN
Method in brief: as §1

ERG = molecular target: T4, ERG (Homo sapiens, UniProt P11308 1-479); conditions: protein: recombinant; tags: N-terminal GST; dsDNA, one strand shown
T4 sequence: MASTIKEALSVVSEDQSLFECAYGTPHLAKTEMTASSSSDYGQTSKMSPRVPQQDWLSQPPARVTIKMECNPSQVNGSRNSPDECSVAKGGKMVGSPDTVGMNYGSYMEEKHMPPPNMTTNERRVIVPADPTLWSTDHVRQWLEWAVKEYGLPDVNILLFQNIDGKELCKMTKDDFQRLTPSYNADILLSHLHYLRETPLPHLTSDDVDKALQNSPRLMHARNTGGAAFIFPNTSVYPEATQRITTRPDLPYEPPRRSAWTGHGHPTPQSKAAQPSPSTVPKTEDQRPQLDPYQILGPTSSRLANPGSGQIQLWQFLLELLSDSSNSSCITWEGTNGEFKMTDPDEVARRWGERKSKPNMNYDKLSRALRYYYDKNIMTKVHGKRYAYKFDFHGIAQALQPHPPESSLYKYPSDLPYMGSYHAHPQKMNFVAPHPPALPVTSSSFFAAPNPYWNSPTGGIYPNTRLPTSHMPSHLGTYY
Method in brief: as §1

ELF1 = ELF1 (Homo sapiens, UniProt P32519 1-619); conditions: protein: recombinant; tags: N-terminal GST; dsDNA, one strand shown
Chain of ELF1 (P32519 whole entry): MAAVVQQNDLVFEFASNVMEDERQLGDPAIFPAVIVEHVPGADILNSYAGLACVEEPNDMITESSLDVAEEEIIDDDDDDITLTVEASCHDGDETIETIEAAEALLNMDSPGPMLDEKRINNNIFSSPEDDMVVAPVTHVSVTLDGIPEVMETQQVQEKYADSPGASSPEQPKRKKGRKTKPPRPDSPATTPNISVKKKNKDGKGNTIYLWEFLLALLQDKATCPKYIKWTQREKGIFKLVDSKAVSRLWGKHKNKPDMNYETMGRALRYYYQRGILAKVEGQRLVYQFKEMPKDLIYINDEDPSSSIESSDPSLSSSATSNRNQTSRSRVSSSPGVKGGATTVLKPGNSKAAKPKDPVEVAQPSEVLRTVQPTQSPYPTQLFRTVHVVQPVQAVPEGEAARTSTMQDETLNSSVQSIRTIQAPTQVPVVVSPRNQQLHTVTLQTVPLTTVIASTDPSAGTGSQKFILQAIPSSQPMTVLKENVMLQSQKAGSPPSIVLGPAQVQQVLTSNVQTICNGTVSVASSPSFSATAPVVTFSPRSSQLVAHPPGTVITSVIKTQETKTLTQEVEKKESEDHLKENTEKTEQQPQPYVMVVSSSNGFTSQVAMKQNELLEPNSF
Method in brief: as §1

EHF = molecular target: T5, EHF (Homo sapiens, UniProt Q9NZC4 1-300); conditions: protein: recombinant; tags: N-terminal GST; dsDNA, one strand shown
T5 sequence: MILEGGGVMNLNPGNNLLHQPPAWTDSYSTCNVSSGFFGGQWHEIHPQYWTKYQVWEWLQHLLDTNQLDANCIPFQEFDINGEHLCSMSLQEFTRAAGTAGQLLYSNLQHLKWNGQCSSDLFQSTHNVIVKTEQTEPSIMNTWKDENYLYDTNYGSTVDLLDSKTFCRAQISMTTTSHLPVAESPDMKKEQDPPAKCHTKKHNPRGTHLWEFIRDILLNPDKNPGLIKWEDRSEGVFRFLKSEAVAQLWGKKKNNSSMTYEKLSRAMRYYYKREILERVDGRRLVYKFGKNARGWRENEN
Method in brief: as §1

SPI1 = SPI1 (Homo sapiens, UniProt P17947 1-270); conditions: protein: recombinant; tags: N-terminal GST; dsDNA, one strand shown
Method in brief: as §1

SPIB = SPIB (Homo sapiens, UniProt Q01892 1-262); conditions: protein: recombinant; tags: N-terminal GST; dsDNA, one strand shown
Chain of SPIB (Q01892 whole entry): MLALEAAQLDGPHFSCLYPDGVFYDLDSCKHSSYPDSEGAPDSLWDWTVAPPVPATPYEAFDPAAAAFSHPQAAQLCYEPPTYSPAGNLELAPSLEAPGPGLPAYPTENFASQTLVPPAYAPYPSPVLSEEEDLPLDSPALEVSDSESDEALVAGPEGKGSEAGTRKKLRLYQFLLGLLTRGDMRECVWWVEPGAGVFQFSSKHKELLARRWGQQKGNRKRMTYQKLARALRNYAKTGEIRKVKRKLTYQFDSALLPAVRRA
Method in brief: as §1

ELK3 = molecular target: T6, ELK3 (Homo sapiens, UniProt P41970 1-407); conditions: protein: recombinant; tags: N-terminal GST; dsDNA, one strand shown
T6 sequence: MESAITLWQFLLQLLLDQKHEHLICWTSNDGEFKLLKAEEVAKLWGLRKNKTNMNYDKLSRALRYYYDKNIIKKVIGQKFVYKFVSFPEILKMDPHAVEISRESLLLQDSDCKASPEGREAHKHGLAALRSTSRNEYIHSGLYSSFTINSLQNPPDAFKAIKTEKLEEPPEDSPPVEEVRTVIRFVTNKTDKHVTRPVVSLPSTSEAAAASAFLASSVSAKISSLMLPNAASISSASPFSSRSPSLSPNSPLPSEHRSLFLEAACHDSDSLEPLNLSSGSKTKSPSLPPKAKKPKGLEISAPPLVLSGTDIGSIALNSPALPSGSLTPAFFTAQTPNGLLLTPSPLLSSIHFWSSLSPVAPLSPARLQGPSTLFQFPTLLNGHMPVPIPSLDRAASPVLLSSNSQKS
Method in brief: as §1

FEV = molecular target: T7, FEV (Homo sapiens, UniProt Q99581 1-238); conditions: protein: recombinant; tags: N-terminal GST; dsDNA, one strand shown
T7 sequence: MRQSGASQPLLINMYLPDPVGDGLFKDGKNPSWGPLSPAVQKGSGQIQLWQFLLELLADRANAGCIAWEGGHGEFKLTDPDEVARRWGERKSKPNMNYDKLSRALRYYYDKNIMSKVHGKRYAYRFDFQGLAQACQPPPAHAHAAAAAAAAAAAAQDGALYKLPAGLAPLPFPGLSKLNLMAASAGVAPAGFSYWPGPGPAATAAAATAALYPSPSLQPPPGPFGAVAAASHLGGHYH
Method in brief: as §1

ETV5 = ETV5 (Homo sapiens, UniProt P41161 1-510); conditions: protein: recombinant; tags: N-terminal GST; dsDNA, one strand shown
Chain of ETV5 (P41161 whole entry): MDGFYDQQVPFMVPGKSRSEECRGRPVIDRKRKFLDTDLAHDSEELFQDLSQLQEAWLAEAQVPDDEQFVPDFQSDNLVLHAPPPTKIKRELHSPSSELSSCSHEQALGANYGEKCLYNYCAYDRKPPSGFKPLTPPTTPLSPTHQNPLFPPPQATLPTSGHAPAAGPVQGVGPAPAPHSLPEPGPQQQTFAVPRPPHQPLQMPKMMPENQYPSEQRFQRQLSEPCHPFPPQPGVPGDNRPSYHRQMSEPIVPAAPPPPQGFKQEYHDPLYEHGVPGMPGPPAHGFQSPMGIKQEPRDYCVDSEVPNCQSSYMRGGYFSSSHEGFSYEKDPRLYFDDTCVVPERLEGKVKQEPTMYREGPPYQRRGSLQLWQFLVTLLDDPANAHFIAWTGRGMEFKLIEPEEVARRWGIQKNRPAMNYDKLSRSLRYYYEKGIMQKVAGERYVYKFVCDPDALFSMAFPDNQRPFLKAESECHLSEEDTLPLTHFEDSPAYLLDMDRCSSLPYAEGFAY
Method in brief: as §1

HSF1 = HSF1 (Homo sapiens, UniProt Q00613 1-529); conditions: protein: recombinant; tags: N-terminal GST; chain copies: 3; dsDNA, one strand shown
Chain of HSF1 (Q00613 whole entry): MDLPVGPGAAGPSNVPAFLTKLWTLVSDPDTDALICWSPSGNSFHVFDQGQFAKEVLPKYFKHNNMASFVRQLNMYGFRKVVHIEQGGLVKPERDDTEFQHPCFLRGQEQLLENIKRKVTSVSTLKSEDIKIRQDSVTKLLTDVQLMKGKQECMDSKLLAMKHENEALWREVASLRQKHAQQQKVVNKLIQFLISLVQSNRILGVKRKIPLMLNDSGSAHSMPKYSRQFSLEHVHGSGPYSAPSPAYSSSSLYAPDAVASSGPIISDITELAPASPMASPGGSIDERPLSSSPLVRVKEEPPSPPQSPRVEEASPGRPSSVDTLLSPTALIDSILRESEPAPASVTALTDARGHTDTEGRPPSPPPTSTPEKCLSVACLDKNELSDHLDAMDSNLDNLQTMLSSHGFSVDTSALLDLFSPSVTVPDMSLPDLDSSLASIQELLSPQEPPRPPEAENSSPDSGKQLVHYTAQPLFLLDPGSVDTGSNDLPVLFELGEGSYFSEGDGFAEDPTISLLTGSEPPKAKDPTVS
Method in brief: as §1

SPIC = molecular target: T8, SPIC (Homo sapiens, UniProt Q8N5J4 1-248); conditions: protein: recombinant; tags: N-terminal GST; dsDNA, one strand shown
T8 sequence: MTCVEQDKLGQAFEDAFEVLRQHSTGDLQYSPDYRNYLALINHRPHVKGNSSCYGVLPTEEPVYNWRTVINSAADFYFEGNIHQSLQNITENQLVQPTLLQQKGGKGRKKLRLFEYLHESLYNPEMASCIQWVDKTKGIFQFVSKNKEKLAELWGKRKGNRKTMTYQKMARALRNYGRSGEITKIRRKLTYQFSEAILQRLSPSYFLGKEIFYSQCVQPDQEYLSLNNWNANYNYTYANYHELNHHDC
Method in brief: as §1

ELF4 = ELF4 (Homo sapiens, UniProt Q99607 1-663); conditions: protein: recombinant; tags: N-terminal GST; dsDNA, one strand shown
Chain of ELF4 (Q99607 whole entry): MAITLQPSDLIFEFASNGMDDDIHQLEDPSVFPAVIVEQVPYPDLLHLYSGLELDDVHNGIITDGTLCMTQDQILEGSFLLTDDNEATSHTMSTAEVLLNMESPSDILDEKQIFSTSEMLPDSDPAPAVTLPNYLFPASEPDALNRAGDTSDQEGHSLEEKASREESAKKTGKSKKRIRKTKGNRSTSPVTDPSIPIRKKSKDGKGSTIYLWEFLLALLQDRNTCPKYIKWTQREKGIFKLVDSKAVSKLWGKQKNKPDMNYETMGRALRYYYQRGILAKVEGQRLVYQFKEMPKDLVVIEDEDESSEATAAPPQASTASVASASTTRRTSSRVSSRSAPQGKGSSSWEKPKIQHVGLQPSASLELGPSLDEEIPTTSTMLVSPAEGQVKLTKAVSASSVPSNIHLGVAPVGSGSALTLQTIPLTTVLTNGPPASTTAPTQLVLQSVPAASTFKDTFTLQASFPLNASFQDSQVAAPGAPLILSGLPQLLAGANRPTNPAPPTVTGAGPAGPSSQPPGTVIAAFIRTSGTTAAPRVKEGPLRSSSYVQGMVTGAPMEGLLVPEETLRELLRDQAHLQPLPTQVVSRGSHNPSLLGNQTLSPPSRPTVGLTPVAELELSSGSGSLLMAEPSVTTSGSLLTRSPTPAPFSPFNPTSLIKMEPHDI
Method in brief: as §1

ELK4 = molecular target: T9, ELK4 (Homo sapiens, UniProt P28324-2 1-405); conditions: protein: recombinant; tags: N-terminal GST; dsDNA, one strand shown
T9 sequence: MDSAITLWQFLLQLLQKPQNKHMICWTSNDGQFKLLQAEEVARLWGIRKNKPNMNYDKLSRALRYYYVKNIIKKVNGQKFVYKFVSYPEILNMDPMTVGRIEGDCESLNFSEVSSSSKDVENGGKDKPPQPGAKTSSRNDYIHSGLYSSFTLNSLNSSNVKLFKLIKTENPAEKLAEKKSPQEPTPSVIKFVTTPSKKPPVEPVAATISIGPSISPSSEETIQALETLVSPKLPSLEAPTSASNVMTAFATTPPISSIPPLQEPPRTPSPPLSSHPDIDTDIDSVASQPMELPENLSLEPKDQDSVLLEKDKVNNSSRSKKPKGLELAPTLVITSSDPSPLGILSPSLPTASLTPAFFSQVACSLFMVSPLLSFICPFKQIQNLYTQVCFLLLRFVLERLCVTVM
Method in brief: as §1

ETV2 = molecular target: T10, ETV2 (Homo sapiens, UniProt O00321 1-342); conditions: protein: recombinant; tags: N-terminal GST; dsDNA, one strand shown
T10 sequence: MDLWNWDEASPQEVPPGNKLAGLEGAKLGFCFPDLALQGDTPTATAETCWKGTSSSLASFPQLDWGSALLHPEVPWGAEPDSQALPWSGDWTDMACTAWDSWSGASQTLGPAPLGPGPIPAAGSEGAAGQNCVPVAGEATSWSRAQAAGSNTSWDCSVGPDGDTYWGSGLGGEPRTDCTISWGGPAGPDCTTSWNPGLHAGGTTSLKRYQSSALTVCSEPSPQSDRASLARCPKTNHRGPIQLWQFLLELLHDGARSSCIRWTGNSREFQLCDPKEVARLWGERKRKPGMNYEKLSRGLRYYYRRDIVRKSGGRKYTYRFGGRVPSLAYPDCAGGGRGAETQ
Method in brief: as §1

ELF3 = molecular target: T11, ELF3 (Homo sapiens, UniProt P78545 1-371); conditions: protein: recombinant; tags: N-terminal GST; dsDNA, one strand shown
T11 sequence: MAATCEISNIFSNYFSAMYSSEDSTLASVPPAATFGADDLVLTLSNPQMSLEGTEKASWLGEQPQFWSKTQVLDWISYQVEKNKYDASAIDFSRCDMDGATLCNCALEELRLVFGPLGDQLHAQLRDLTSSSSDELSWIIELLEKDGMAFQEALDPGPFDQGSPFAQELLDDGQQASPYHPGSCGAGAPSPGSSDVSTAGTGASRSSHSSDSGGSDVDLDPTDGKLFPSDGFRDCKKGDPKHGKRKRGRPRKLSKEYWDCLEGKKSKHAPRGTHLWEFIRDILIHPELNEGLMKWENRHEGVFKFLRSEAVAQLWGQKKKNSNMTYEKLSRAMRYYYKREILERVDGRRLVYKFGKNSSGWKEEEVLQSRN
Method in brief: as §1

CRX = CRX (Homo sapiens, UniProt O43186 1-299); conditions: protein: recombinant; tags: N-terminal GST; dsDNA, one strand shown
Chain of CRX (O43186 whole entry): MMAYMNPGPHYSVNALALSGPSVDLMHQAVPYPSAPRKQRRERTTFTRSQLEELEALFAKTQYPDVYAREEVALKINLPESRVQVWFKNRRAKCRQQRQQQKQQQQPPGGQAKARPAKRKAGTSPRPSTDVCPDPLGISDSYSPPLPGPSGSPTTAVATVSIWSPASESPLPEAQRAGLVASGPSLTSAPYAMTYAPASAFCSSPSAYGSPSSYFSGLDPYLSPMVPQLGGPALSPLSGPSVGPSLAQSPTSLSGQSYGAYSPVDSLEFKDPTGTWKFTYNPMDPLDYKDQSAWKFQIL
Method in brief: as §1

ETV1 = ETV1 (Homo sapiens, UniProt P50549 1-477); conditions: protein: recombinant; tags: N-terminal GST; dsDNA, one strand shown
Chain of ETV1 (P50549 whole entry): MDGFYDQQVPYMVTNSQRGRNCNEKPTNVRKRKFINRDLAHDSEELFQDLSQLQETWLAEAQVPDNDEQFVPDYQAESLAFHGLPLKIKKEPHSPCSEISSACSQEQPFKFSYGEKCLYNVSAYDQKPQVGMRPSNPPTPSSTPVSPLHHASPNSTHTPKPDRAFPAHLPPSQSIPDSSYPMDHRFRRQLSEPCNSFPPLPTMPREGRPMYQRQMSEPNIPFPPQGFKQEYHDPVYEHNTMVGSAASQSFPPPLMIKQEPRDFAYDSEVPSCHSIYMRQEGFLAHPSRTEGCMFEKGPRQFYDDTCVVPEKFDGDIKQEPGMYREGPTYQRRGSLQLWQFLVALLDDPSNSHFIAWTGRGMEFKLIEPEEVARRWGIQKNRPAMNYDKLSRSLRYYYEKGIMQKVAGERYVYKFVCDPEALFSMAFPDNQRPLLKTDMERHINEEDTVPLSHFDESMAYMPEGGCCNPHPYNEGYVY
Method in brief: as §1

With TCCGGA the binding signal (FLI1) was 2.58 fold enrichment (6-mer frequency, TF over GST control), the binding signal (ELK1) was 2.53 fold enrichment (6-mer frequency, TF over GST control) and the binding signal (GABPA) was 2.37 fold enrichment (6-mer frequency, TF over GST control). The binding signal (ERG) was 3.19 fold enrichment (6-mer frequency, TF over GST control), the binding signal (ELF1) was 2.3 fold enrichment (6-mer frequency, TF over GST control) and the binding signal (EHF) was 2.86 fold enrichment (6-mer frequency, TF over GST control). For the same sequence, the binding signal (SPI1) was 2.39 fold enrichment (6-mer frequency, TF over GST control), the binding signal (SPIB) was 2.69 fold enrichment (6-mer frequency, TF over GST control) and the binding signal (ELK3) was 2.67 fold enrichment (6-mer frequency, TF over GST control). The binding signal (FEV) was 3.95 fold enrichment (6-mer frequency, TF over GST control), the binding signal (ETV5) was 2.83 fold enrichment (6-mer frequency, TF over GST control) and the binding signal (HSF1) was 1.58 fold enrichment (6-mer frequency, TF over GST control). The binding signal (SPIC) was 2.3 fold enrichment (6-mer frequency, TF over GST control), the binding signal (ELF4) was 2.27 fold enrichment (6-mer frequency, TF over GST control) and the binding signal (ELK4) was 1.94 fold enrichment (6-mer frequency, TF over GST control). For the same sequence, the binding signal (ETV2) was 2.27 fold enrichment (6-mer frequency, TF over GST control), the binding signal (ELF3) was 2.23 fold enrichment (6-mer frequency, TF over GST control) and the binding signal (CRX) was 1.14 fold enrichment (6-mer frequency, TF over GST control). The binding signal (ETV1) was 2.75 fold enrichment (6-mer frequency, TF over GST control).
